Experimental data from PubChem BioAssay AID1159580 (chemical genetic matrix, 2015).
Where “and” joins values, the source holds several entries; their conditions need not be identical. Identical values can stand only once. In all, about 5,500 compounds went through this assay and about 2,000 (36%) were called active. Roughly 18% stayed inconclusive and do not appear here. Cut-off read from the data, not from the text of the source: active = normalized growth mostly below about 0.91 (no sharp cut-off); inconclusive = no clear call, values can overlap the other calls; inactive = mostly above about 0.92. The list shows a part of the results.

Assay: chemical genetic growth profiling, strain panel (AID 1159580);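 note: tested at 20 µM; growth read once vehicle control cultures reached saturation at 30 °C; 1 = growth at the plate median or of vehicle wells; lower values mean less growth of the strain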
Conditions: S. cerevisiae deletion strains, growth OD

Measured: normalized growth

COc1cc2cc[n+]3cc4c(OC)c(OC)ccc4cc3c2cc1OC
inactive: locus YAL013W, strain DEP1, stronger effect = lower value 0.996 | locus YAL021C, strain ccr4, stronger effect = lower value 0.99 | locus YAL026C, strain drs2, stronger effect = lower value 0.97 | locus YAL030W, strain snc1, stronger effect = lower value 0.965 | locus YBL061C, strain skt5, stronger effect = lower value 0.971 | locus YBR009C, strain hhf1, stronger effect = lower value 0.984 | locus YBR021W, strain FUR4, stronger effect = lower value 1.03 | locus YBR023C, strain chs3, stronger effect = lower value 0.977 | locus YBR171W, strain sec66, stronger effect = lower value 0.975 | locus YBR229C, strain ROT2, stronger effect = lower value 0.99 | locus YBR231C, strain swc5, stronger effect = lower value 0.983 | locus YBR279W, strain paf1, stronger effect = lower value 0.982 | locus YCL011C, strain gbp2, stronger effect = lower value 0.963 | locus YCL016C, strain dcc1, stronger effect = lower value 0.976 | locus YCL029C, strain bik1, stronger effect = lower value 0.983 | locus YCL061C, strain MRC1, stronger effect = lower value 0.987 | locus YCL069W, strain vba3, stronger effect = lower value 0.981 | locus YCR088W, strain abp1, stronger effect = lower value 0.982 | locus YDL005C, strain med2, stronger effect = lower value 0.957 | locus YDL035C, strain GPR1, stronger effect = lower value 0.975 | locus YDL040C, strain nat1, stronger effect = lower value 0.985 | locus YDL074C, strain BRE1, stronger effect = lower value 0.977 | locus YDL101C, strain DUN1, stronger effect = lower value 0.98 | locus YDL134C, strain PPH21, stronger effect = lower value 0.985 | locus YDL192W, strain arf1, stronger effect = lower value 0.986 | locus YDR001C, strain nth1, stronger effect = lower value 0.964 | locus YDR069C, strain doa4, stronger effect = lower value 0.981 | locus YDR101C, strain arx1, stronger effect = lower value 0.978 | locus YDR137W, strain rgp1, stronger effect = lower value 0.977 | locus YDR150W, strain NUM1, stronger effect = lower value 0.954 | locus YDR159W, strain sac3, stronger effect = lower value 0.982 | locus YDR162C, strain NBP2, stronger effect = lower value 0.99 | locus YDR195W, strain ref2 0.949 | locus YDR297W, strain sur2, stronger effect = lower value 0.979 | locus YDR318W, strain mcm21, stronger effect = lower value 0.969 | locus YDR334W, strain swr1, stronger effect = lower value 0.944 | locus YDR335W, strain msn5, stronger effect = lower value 0.98 | locus YDR388W, stronger effect = lower value 0.989 | locus YDR392W, strain spt3, stronger effect = lower value 0.927 | locus YDR502C, strain sam2, stronger effect = lower value 0.98 | locus YEL003W, strain gim4, stronger effect = lower value 0.974 | locus YEL037C, strain rad23, stronger effect = lower value 0.967 | locus YEL061C, strain CIN8 (second series), stronger effect = lower value 0.976 | locus YEL061C, strain CIN8, stronger effect = lower value 0.996 | locus YER015W, strain faa2, stronger effect = lower value 0.971 | locus YER016W, strain bim1, stronger effect = lower value 0.974 | locus YER110C, stronger effect = lower value 0.962 | locus YER111C, strain swi4, stronger effect = lower value 0.972 | locus YER155C, strain BEM2 (second series), stronger effect = lower value 0.976 | locus YER155C, strain BEM2, stronger effect = lower value 1.01 | locus YER167W, strain BCK2, stronger effect = lower value 0.978 | locus YFR010W, strain ubp6, stronger effect = lower value 0.952 | locus YGL078C, strain dbp3, stronger effect = lower value 0.979 | locus YGL086W, strain mad1, stronger effect = lower value 0.975 | locus YGL167C, strain pmr1, stronger effect = lower value 0.973 | locus YGL173C, strain kem1, stronger effect = lower value 0.954 | locus YGL227W, strain vid30, stronger effect = lower value 0.973 | locus YGL240W, strain doc1, stronger effect = lower value 0.987 | locus YGL248W, strain PDE1, stronger effect = lower value 0.99 | locus YGL253W, strain hxk2, stronger effect = lower value 0.974 | locus YGR078C, strain PAC10, stronger effect = lower value 0.986 | locus YGR135W, strain pre9, stronger effect = lower value 1 | locus YGR229C, strain SMI1, stronger effect = lower value 1.01 | locus YGR252W, strain gcn5, stronger effect = lower value 0.93 | locus YHR013C, strain ard1, stronger effect = lower value 0.945 | locus YHR027C, strain rpn1, stronger effect = lower value 0.967 | locus YHR030C, strain SLT2, stronger effect = lower value 0.982 and 1.02 | locus YHR079C, strain IRE1 (second series), stronger effect = lower value 0.977 | locus YHR079C, strain IRE1, stronger effect = lower value 1.04 | locus YHR094C, strain hxt1, stronger effect = lower value 0.969 | locus YHR129C, strain ARP1, stronger effect = lower value 0.945 | locus YHR142W, strain chs7, stronger effect = lower value 0.932 | locus YHR200W, strain rpn10, stronger effect = lower value 0.965 | locus YIL066C, strain RNR3, stronger effect = lower value 0.974 | locus YIL073C, strain SPO22, stronger effect = lower value 0.875 | locus YIL125W, strain kgd1, stronger effect = lower value 0.965 | locus YIR030C, strain dcg1, stronger effect = lower value 0.98 | locus YJL092W, strain hpr5, stronger effect = lower value 0.978 | locus YJL095W, strain BCK1 (second series), stronger effect = lower value 0.993 | locus YJL095W, strain BCK1, stronger effect = lower value 0.994 and 0.984 | locus YJL115W, strain asf1, stronger effect = lower value 0.936 | locus YJL129C, strain trk1, stronger effect = lower value 0.94 | locus YJL134W, strain LCB3, stronger effect = lower value 0.973 | locus YJL154C, strain vps35, stronger effect = lower value 0.967 | locus YJL164C, strain tpk1, stronger effect = lower value 1 | locus YJL166W, strain qcr8, stronger effect = lower value 0.984 | locus YJL168C, strain set2, stronger effect = lower value 0.98 | locus YJL187C, strain SWE1 (second series), stronger effect = lower value 0.976 | locus YJL187C, strain SWE1, stronger effect = lower value 0.988 | locus YJR043C, strain POL32, stronger effect = lower value 0.96 | locus YJR066W, strain TOR1, stronger effect = lower value 0.976
